# CXXC DNA block = blocks binding of human MLL CXXC domain to DNA. Q03164. MLL-CXXC / FITC-HOXA9 DNA fluorescence polarization. Potency, µM (doses to about 115 µM), hits mostly inhibitors. hit rate 0.037% among 290,000. AID 2662; active = well fitted inhibition curve with a large enough effect in the polarisation, with a control signal flat, not every such curve was filed as active; inconclusive = small, poorly fitted or top-dose-only effect, or effect the other way, or a change in a side signal; inactive = no such curve, though single readings can be large or run the other way; the % refers to the polarisation
#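 Fluorescence polarization: 7 uM MLL-CXXC (stock) preincubated 5 min with compounds, then 50 nM fluorescein-HOX-A9 DNA (stock) added; 30 min ambient. Buffer 50 mM Tris-HCl pH 7.5, 50 mM NaCl, 1 mM DTT, 0.05% BSA.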
# Menin MLL FP FL = menin-MLL binding inhibition, fluorescein peptide | Fluorescence polarization, fluorescein-MLL peptide displacement from menin | FP activity change, % at 61.4 µM | 290,000 tested, under 10 active | AID 1766; active = well fitted curve in the direction sought with a large enough effect in the polarisation, not every such curve was filed as active; inconclusive = small, poorly fitted or top-dose-only effect, or effect the other way, or a change in a side signal; inactive = no such curve, though single readings can be large or run the other way; the % refers to the polarisation
# ERG Ets-DNA blk = inhibitors of human ERG Ets domain-DNA interaction. hit rate 0.028% among 370,000. P11308. fluorescence polarization, His-ERG Ets domain / labelled DNA. AID 624246. Potency, µM (series often up to 76.9 µM), usual class: inhibitors; active = well fitted inhibition curve with a large enough effect in the polarisation, with a control signal flat; inconclusive = small, poorly fitted or top-dose-only effect, or effect the other way, or a change in a side signal; inactive = no such curve, though single readings can be large or run the other way; the % refers to the polarisation;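 note: polarization taken with two DNA probes labelled with fluorescein and Texas red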
#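 His-tagged ERG Ets domain (1 uM in the protein solution; 300mM KCl, 50mM Tris-HCl, 1mM EDTA, 1mM DTT, pH 7.5) received compound, then a probe mix of 5 nM fluorescein-DNA and 100nM Texas-615-DNA. Fluorescence polarization was read for both dyes.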
# Mm-Cpn inhibitor = M. maripaludis TRiC chaperonin inhibition; purified Mm-Cpn ATPase, ADP Transcreener TR-FRET; Potency, µM (top dose mostly 76.9 µM), actives largely listed as inhibitors; hit rate 0.031% among 330,000; AID 504842; active = well fitted inhibition curve with a large enough effect; inconclusive = small, poorly fitted or top-dose-only effect; note: nearly all actives have a fitted effect of over 80% in size
#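 ATP (10 uM final) was added to archaeal chaperonin (25 nM final) after 10 min exposure to test compound at 37°C; after 30 min further incubation, ADP was detected by competitive TR-FRET.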
# Menin-MLL TR inh = inhibitors of human menin-MLL interaction, mutant MLL peptide. Menin + Texas Red MLL mutant peptide, fluorescence polarization. Potency, µM (doses to about 61.6 µM), most hits filed as inhibitors. hit rate 0.23% among 270,000; active = well fitted inhibition curve with a large enough effect in the polarisation, with a control signal flat, not every such curve was filed as active; inconclusive = small, poorly fitted or top-dose-only effect, or effect the other way, or a change in a side signal; inactive = no such curve, though single readings can be large or run the other way; the % refers to the polarisation
# Target sequence (O00255 whole entry, looked up): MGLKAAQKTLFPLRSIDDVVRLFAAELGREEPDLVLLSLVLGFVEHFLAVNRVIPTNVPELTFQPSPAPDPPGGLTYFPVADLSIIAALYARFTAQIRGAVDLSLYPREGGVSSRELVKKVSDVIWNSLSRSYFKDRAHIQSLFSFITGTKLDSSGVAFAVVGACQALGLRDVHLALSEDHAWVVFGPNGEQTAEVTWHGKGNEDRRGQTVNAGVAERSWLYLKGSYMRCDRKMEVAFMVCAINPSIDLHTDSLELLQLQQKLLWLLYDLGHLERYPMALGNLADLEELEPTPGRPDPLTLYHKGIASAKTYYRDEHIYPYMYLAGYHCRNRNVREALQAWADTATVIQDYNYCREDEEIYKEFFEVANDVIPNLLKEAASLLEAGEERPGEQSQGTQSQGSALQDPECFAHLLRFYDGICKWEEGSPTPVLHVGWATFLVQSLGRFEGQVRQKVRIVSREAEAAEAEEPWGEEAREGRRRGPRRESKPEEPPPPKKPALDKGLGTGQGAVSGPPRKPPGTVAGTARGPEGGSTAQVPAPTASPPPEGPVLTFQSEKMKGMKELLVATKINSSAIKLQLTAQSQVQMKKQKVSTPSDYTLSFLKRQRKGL
# Hits are given with their value; – = inactive; ? = inconclusive; · = no result given; [ ] = another dose, or the depositor's remark. This is one part of a sample in which hits are shown more often than they occur.
SMILES,CXXC DNA block,Menin MLL FP FL,ERG Ets-DNA blk,Mm-Cpn inhibitor,Menin-MLL TR inh
CCC(=O)Nc1cccc(C(=O)OCc2cccc([N+](=O)[O-])c2)c1,–,–,7.1µM,–,–
Cc1cc(N)ccc1N1CCCC1,?,–,?,–,28µM
Cc1ccc(N=C2C(=O)Nc3ccccc32)cc1,–,–,–,–,–
COc1[nH]c(/N=C/c2ccccc2)c(C#N)c1C#N,–,?,32µM,–,11µM
O=C1c2cc(O)cc(O)c2OC[C@@H]1c1ccc(O)c(O)c1,·,–,·,·,–
Cc1cccc(NC(=S)NCc2ccc3c(c2)cc(C)n3C)c1C,–,–,28µM,?,–
CC(C)CN1CCNC(=O)C1CC(=O)NCCc1ccc(C(F)(F)F)cc1 (stereo not drawn),–,–,–,32µM,–
CN1CCc2cc(O)c(O)cc2C1Cc1ccc(O)c(O)c1 (stereo not drawn),·,–,·,·,–
CCOC(=O)C1=C(c2ccccc2)N=c2s/c(=C\c3ccc(O)cc3)c(=O)n2C1c1cccs1 (stereo not drawn),?,?,?,–,35µM
COc1ccc(OC)c2sc(NC(=O)c3ccc(S(=O)(=O)N4CCOCC4)cc3)nc12,–,–,–,–,18µM
CC(=O)Nc1ccc(S(=O)(=O)NCc2ccc3c(c2)cc(C)n3C)cc1,–,?,14µM,?,?
O=C(Nc1nc(-c2ccc3c(c2)Cc2ccccc2-3)cs1)c1ccccc1,–,–,–,–,16µM
COc1cccc(-c2nnc3n2N=C(c2ccc(OC)cc2OC)CS3)c1,·,–,·,·,?
Cc1cc2cc(CNC(=O)c3ccc(S(=O)(=O)N4CCOCC4)cc3)ccc2n1C,–,?,28µM,?,?
CC(C)[C@H](NC(=O)[C@H](CCCCN)NC(=O)[C@@H](NC(=O)[C@@H]1CCCN1C(=O)[C@H](CCCN=C(N)N)NC(=O)[C@H](CCCN=C(N)N)NC(=O)[C@H](CCCCN)NC(=O)[C@H](CCCCN)NC(=O)CNC(=O)[C@@H](NC(=O)[C@@H]1CCCN1C(=O)[C@@H](N)CCCCN)C(C)C)C(C)C)C(=O)N[C@@H](Cc1ccc(O)cc1)C(=O)N1CCC[C@H]1C(=O)O,·,–,·,·,?
COC(=O)c1c(-c2ccc(S(C)(=O)=O)cc2)sc2ccc(OC)cc12,·,·,–,?,·
c1ccc2c(c1)SCc1c-2[nH]c2ccccc12,·,–,·,·,?
COc1ccc(Cl)c2sc(NC(=O)c3ccc(S(=O)(=O)N4CCCC4)cc3)nc12,·,·,–,·,·
C#CCOCCOCCOCCNc1nc(N2CCN(C(=O)CCCCCCCCCCNC(=O)[C@@H](CCC(=O)O)n3cc(CCCCCN)nn3)CC2)nc(N2CCN(C(=O)CCCCCCCCCCNC(=O)[C@H]([C@@H](C)CC)n3cc(CCCCCN)nn3)CC2)n1,·,·,–,45µM,·
CC[C@@H](C)[C@H](CNC)NC[C@@H](Cc1cccc2ccccc12)NCCc1cccc(C(F)(F)F)c1,–,–,–,–,32µM
CCC[C@H](CN[C@@H](CNC)[C@H](C)CC)NCCc1cc(C(F)(F)F)cc(C(F)(F)F)c1,–,–,–,–,–
Nc1ccccc1S(=O)(=O)Nc1cccc2cccnc12,·,–,·,·,?
COC(=O)c1c(-c2ccc(OC)cc2)sc2ccccc12,·,·,·,35µM,·
O=C(Nc1nc(-c2ccccc2)cs1)C1c2ccccc2Oc2ccccc21,–,–,–,–,18µM
COc1ccccc1C1CCN(Cc2cccc(C(=O)N3CCC(O)CC3)c2)CC1,–,–,–,–,?
SMILES,CXXC DNA block,Menin MLL FP FL,ERG Ets-DNA blk,Mm-Cpn inhibitor,Menin-MLL TR inh
COC(=O)c1c(-c2ccc(S(C)(=O)=O)cc2)sc2cc(OC)ccc12,·,·,–,35µM,·
CC(C)Nc1ccc(Nc2ccnc3cc4ccccc4cc23)cc1,?,–,–,–,·
COC(=O)CCCC1=CC2=C(c3ccccc3)C(=O)C(C)(OC(=O)C3CCCC3)C(=O)C2=CN1CCCOC(C)C (stereo not drawn),·,–[11.7 µM],·,·,?
O=C1CCCC(O)=C1N=Nc1ccc2c(c1)OCO2,–,–,–,–,–
CC[C@H](C)[C@H](NC(=O)[C@H](N)Cc1ccc(O)cc1)C(=O)N[C@@H](CC(N)=O)C(=O)N[C@@H](CC(C)C)C(=O)N[C@H](C(=O)N[C@@H](C(=O)N[C@@H](CCCN=C(N)N)C(=O)N[C@@H](CCC(N)=O)C(=O)N[C@@H](CCCN=C(N)N)C(=O)N[C@H](Cc1ccc(O)cc1)C(N)=O)[C@@H](C)O)[C@@H](C)CC,·,–,·,·,–
O=C1CCCC(O)=C1N=Nc1ccc(C(=O)O)cc1,–,–,28µM,–,·
CC(C)n1cc(/C=C2/SC(=O)N(CC(=O)Nc3ccc4c(c3)OCO4)C2=O)c2ccccc21,–,–,–,–,7.9µM
S=c1[nH]nc(-c2cccc(Br)c2)o1,–,–,–,32µM,–
CCCCC/C=C\C\C=C/C=C/C=C/[C@@H](SCC(N)C(=O)NCC(=O)O)[C@@H](O)CCCC(=O)O (stereo partly drawn),·,–,·,·,–
CCc1c2c(nc3ccc(OC(=O)N4CCC(N5CCCCC5)CC4)cc13)-c1cc3c(c(=O)n1C2)COC(=O)C3(O)CC (stereo not drawn),·,–,·,·,–
COC(=O)c1c(-c2ccccc2OC)sc2ccccc12,·,·,–,35µM,·
Cc1cc2cc(CNC(=O)c3cccc([N+](=O)[O-])c3)ccc2n1C,–,–,–,?,?
Cc1cccc(C)c1NC(=O)C(=O)c1cn(C)c2ccccc12,–,–,–,56µM,–
Cc1ccc(/C=C/C2=CC3(C)CC2(C)C(c2ccc(C)cc2)CC3=O)cc1 (stereo not drawn),·,–[11.7 µM],·,·,10µM
Nc1nonc1-c1nc2ccccc2n1CC(=O)N/N=C\c1ccc(-c2ccc(Cl)cc2)o1,–,–,–,–,10µM
C=C[C@@H](C1=CC(=O)C(OC)=C(OC)C1=O)c1ccccc1,·,–,·,·,–
CC[C@@]1(O)C[C@H](O[C@H]2C[C@@H](N(C)C)[C@@H](O[C@H]3C[C@@H](O)[C@@H](O[C@H]4CCC(=O)[C@@H](C)O4)[C@@H](C)O3)[C@@H](C)O2)c2c(cc3c(c2O)C(=O)c2c(O)cccc2C3=O)[C@H]1C(=O)OC,?,?,·,·,–
Cc1ccc(S(=O)(=O)c2cc(OC(=O)c3ccco3)ccc2OC(=O)c2ccco2)cc1,–,·,–,–,·
C/C=C\C1=CCCC1Nc1ncnc2ccc(-c3c(C)noc3C)cc12 (stereo not drawn),·,–,·,·,–
COc1ccc(NC(=O)/C(C#N)=C/c2ccc(OCc3ccccc3F)cc2)cc1,–,–,–,–,18µM
Cc1ccccc1C(=O)NCC(c1ccco1)N1CCc2ccccc2C1 (stereo not drawn),·,·,–,40µM,·
C/C1=C\[C@@H](O)C(C(C)C)C(OC(=O)c2ccc(O)cc2)C/C(C)=C/CC1 (stereo partly drawn),·,–,·,·,–
COc1ccc(OC)c(-c2csc(NC(=O)C3c4ccccc4Oc4ccccc43)n2)c1,–,–,–,–,14µM

# Screening results deposited in PubChem by National Center for Advancing Translational Sciences (NCATS).
